Experimental data: PubChem BioAssay (Tox21)
Records with an inconclusive call do not appear. Where a call stands in place of a potency, no number is given. The source made the active and inactive calls. Calls come from the whole dose curve; as a rule, active = well fitted activation curve with a large enough effect in the repeat runs; inconclusive = weak or mixed curves; inactive = no such curve, though single readings can be large or run the other way.

Experiment: qHTS assay to identify small molecule agonists of the estrogen related receptor signaling pathway with the pleiotropic PPARgamma coactivator (PGC) (AID 1224823)
Settings: ERR/PGC reporter cell line, luciferase agonist mode; series mostly up to 46.1 µM
Text: National Center for Advancing Translational Sciences [NCATS]
NIH Chemical Genomics Center [NCGC]
U.S. Environmental Protection Agency [EPA]
National Institutes of Environmental Health Sciences [NIEHS]
National Toxicology Program [NTP]
Estrogen related receptors (ERRs), the first orphan nuclear receptors discovered, play an important role in the control of cellular energy metabolism. ERRs are required for high-energy production in response to the environmental challenges. The pleiotropic PPARgamma coactivator (PGC) is a major partner of ERR and a key regulator in energy homeostasis. Together they have been implicated in the etiology of metabolic disorders such as Type 2 diabetes and metabolic syndrome. ERR-alpha was also identified as an adverse marker for breast cancer progression; ERR-alpha-positive tumors have a poor prognosis. To screen and to identify environmental compounds that perturb the PGC/ERR signaling pathways could provide valuable information for potential therapeutic or preventive measures in the treatment of metabolic disease. For identifying PGC/ERR agonists, PGC/ERR cell line (provided by NTP) has been used to screen LOPAC library.
The PGC/ERR cells were dispensed at 2,000 cells/5 ul/well in 1536-well white plates using a Multidrop dispenser. After the assay plates were incubated at a 37 C/5% CO2 incubator for 6 hours, 23 nL of compounds dissolved in DMSO, positive and negative controls or DMSO only was transferred to the assay plate by a pin tool. The plates were incubated at 37 C for 18 hours. 4 ul/well of One-Glo reagent was added into the assay plates using a Flying Reagent Dispenser. After 30 min incubation at room temperature, the luminescence intensity in the plates was measured using a ViewLux plate reader.
Potency is the fitted concentration of half-maximal effect.

Row | Compound | Potency
1 | Cc1nn(-c2ccccc2)c(C)c1/C=N/N1CCN(Cc2ccccc2)CC1 | inactive
2 | O=C(c1cc(O)c(O)c([N+](=O)[O-])c1)c1ccccc1F | inactive
3 | NC(=NCc1ccccc1)NC(=O)c1nc(Cl)c(N)nc1N | inactive
4 | CCCCCCC/C=C\CCCCCCCCC(=O)O | inactive
5 | N=c1c[n+](N2CCOCC2)[n-]o1 | inactive
6 | NC1(C(=O)O)CCCCC1 | inactive
7 | COc1cc(CNC(=O)CCCCCCC(C)C)ccc1O | inactive
8 | NC(=O)c1cc[n+](CC2=C(C(=O)O)N3C(=O)[C@@H](NC(=O)[C@@H](c4ccccc4)S(=O)(=O)[O-])[C@H]3SC2)cc1 | inactive
9 | CSc1nc(N)c2ncn([C@@H]3O[C@H](COP(=O)(O)OP(=O)(O)OP(=O)(O)O)C(O)[C@H]3O)c2n1 (stereo not given in full) | inactive
10 | CCC1(O)CC2CN(CCc3c([nH]c4ccccc34)[C@@](C(=O)OC)(c3cc4c(cc3OC)N(C)C3[C@]45CCN4CC=C[C@@](CC)([C@@H](OC(C)=O)[C@]3(O)C(=O)OC)[C@H]45)C2)C1 (stereo not given in full) | inactive
11 | CN(C)C(N)=NCCC[C@H](N)C(=O)O | inactive
12 | N[C@@H](Cc1ccc(O)c(O)c1)C(=O)O | inactive
13 | O=C(O)CCC(=O)N1CCCC1C(=O)O (stereo not given) | inactive
14 | O=C1c2c(O)cc(O)cc2OC(c2ccc(O)c(O)c2)C1O (stereo not given) | inactive
15 | Brc1cc2c(cc1[C@H]1Nc3ccccc3[C@H]3C=CC[C@H]31)OCO2 | inactive
16 | NC1(C(=O)O)CC1 | inactive
17 | C=C1C[C@@]23CC[C@H]4[C@@](C)(CCC[C@@]4(C)C(=O)OC4OC(CO)C(O)C(O)C4O)[C@@H]2CC[C@]1(OC1OC(CO)C(O)C(O)C1OC1OC(CO)C(O)C(O)C1O)C3 (stereo not given in full) | inactive
18 | CN1C2CCC1CC(OC(c1ccccc1)c1ccccc1)C2 (stereo not given) | inactive
19 | CC(/C=C/c1cccc(Oc2ccc(F)cc2)c1)N(O)C(N)=O (stereo not given) | inactive
20 | Cn1cc(C(=O)OCC2CCN(CCNS(C)(=O)=O)CC2)c2ccccc21 | inactive

Row | Compound | Potency
21 | COc1ccccc1N1CCN(CCCCNC(=O)c2ccc3ccccc3c2)CC1 | inactive
22 | O=C1C(SCCO)=C(SCCO)C(=O)c2ccccc21 | inactive
23 | O=C(/C=C/c1ccc(O)c(O)c1)OCCc1ccccc1 | 14.4 µM (active)
24 | CO[C@H]1O[C@@H]2O[C@]3(C)CC[C@@H]4[C@@H](C)CC[C@H]([C@H]1C)[C@]24OO3 | inactive
25 | Brc1ccc([C@H]2CN3CCSC3=N2)cc1 | inactive
26 | NCCCCN | inactive
27 | O=C(O)C1=CC(=C(c2ccc(O)c(C(=O)O)c2)c2ccc(O)c(C(=O)O)c2)C=CC1=O | inactive
28 | COc1cc(OC)c(/C=C2/C(=O)Nc3ccccc32)c(OC)c1 | inactive
29 | N[C@H](CCCP(=O)(O)O)C(=O)O | inactive
30 | O=C(O)c1cc(=O)c2c(Cl)cc(Cl)cc2[nH]1 | inactive
31 | N#Cc1cc2nc(O)c(O)nc2cc1[N+](=O)[O-] | inactive
32 | C[C@@H](NCCc1ccc(O)cc1)[C@@H](O)c1ccc(O)cc1 | inactive
33 | O=C(c1ccc(Cl)cc1)N1CCN(c2ccc([N+](=O)[O-])c3ncccc23)CC1 | inactive
34 | N#CC(C#N)=C(N)/C(C#N)=C/c1ccc(O)cc1 | inactive
35 | CCN(CC)CCCCCCCCOC(=O)c1cc(OC)c(OC)c(OC)c1 | inactive
36 | Fc1cccc(/C=N/N=C/c2cccc(F)c2)c1 | 12.3 µM (active)
37 | Cc1cccc(C)c1OCC(N)C(C)C (stereo not given) | inactive
38 | O=C(O)CC1CCCc2ccccc2C1O (stereo not given) | inactive
39 | CN(C)CCCc1cc(C(=O)Nc2ccc(-c3ccncc3)cc2)ccc1O | inactive
40 | CCCCCCCC/C=C\CCCCCCCC(=O)NCCO | inactive
